According to the supplement of paper PMC6555819:

What was measured:
Experiment in all cases: PBM binding z-score (relative to random genomic background probes); higher = stronger binding; sequences stand for … in GC…GCGATTGACAGCGTAGAATGAAGG
[1] = tested on: RARb homodimer (NR concentration 270 nM)
Method in brief: (§1)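 Regression normalization was applied to scanned fluorescence from custom Agilent 4×180K protein-binding microarrays. Before scanning, arrays were incubated 1 h with ligand-free nuclear receptor dimers, and binding was detected with antibodies against each partner (one per run). Binding z-scores use the random background probes as reference.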

[2] = tested on: RARg:RXRa (NR concentration 270 nM, RXRa partner concentration 90 nM)
Method in brief: as §1

[3] = tested on: RARg homodimer (NR concentration 270 nM)
Method in brief: as §1

[4] = tested on: RXRa DBDmut IVT, anti-RXR (DBD mutation: RXRa K156A/R161A, NR concentration 90 nM)
Method in brief: as §1

[5] = tested on: RXRa homodimer (NR concentration 180 nM)
Method in brief: as §1

[6] = tested on: THRa:RXRa (NR concentration 90 nM, RXRa partner concentration 90 nM)
Method in brief: as §1

[7] = tested on: THRa homodimer (NR concentration 90 nM)
Method in brief: as §1

[8] = tested on: VDR homodimer (NR concentration 270 nM)
Method in brief: as §1

Sequence | PBM binding z-score [1] | PBM binding z-score [2] | PBM binding z-score [3] | PBM binding z-score [4] | PBM binding z-score [5] | PBM binding z-score [6] | PBM binding z-score [7] | PBM binding z-score [8]
TCATATAGGTAAATGCTAAGTGAAAGTCCGATCT | 0.0173 | 0.4 | 0.337 | 1.68 | 0.615 | 0.0115 | -0.264 | 0.0364
CGTCCAAGGTCAGCCGGTCAGTGAAAGCGACGTG | 4.5 | 5.54 | 6.43 | 2.56 | 3.93 | 3.58 | 1.93 | 0.973
ATCGAAAGGTCGAAGGTTAGTATACCCACCCGAA | 2.72 | 4.38 | 3.94 | 1.41 | 5.38 | 2.19 | 0.185 | 0.865
ATACCAAGTTGATCGTGAGGTCGTTGATACTAAC | 1.39 | 1.26 | 0.677 | 1.34 | 1.08 | 2.75 | 2.33 | 3.08
AGAATGAGGTAATACGTAGATCAGGGAAGAAAGT | -0.0706 | 0.35 | 0.314 | -0.0157 | 0.428 | 1.39 | 0.304 | -0.472
TAGCCTAGGTCATTCCGGGGCCAGTATAGAAAGC | 3.12 | 5.28 | 4.24 | 1.28 | 2.66 | 3.63 | 0.929 | 1.46
CCTACTGGGCAATTCAGAGGTCATTGATCATATG | 3.57 | 3.21 | 2.73 | 0.679 | 3.76 | 2.98 | 1.16 | 3.05
GCGAATGGGGCAAAGCAGGTTACCATAAGGTTGG | 1.06 | 0.565 | 0.52 | -0.201 | 0.442 | 3.12 | 0.0667 | -0.552
CTCGAAAGGTCGGTTGAAGTGAGTATACGGATAA | 1.72 | 2.38 | 2.65 | 0.742 | 1.98 | 1.42 | 0.13 | 0.557
CGTCAAAGTTCAACTAAGGTAACGCAAAGCACGC | 4.28 | 5.94 | 6.37 | 4.62 | 4.92 | 5.48 | 2.13 | 3.54
CCGACTGGGGCAGAAAGGTTTCCATACCATCCGG | 0.129 | -0.218 | 0.0471 | -0.768 | -0.284 | -1.38 | -0.951 | -0.664
ATCTCTAGGTGAAGATAGTTCAGTGAATGCAAAT | 1.19 | 1.16 | 1.27 | -0.299 | 0.687 | 1.24 | 0.00291 | 0.334
CCTACTGGGCAAAAGGTCATTGATTCCAATGCTC | 4.53 | 5.81 | 5.23 | 0.966 | 6.04 | 3.09 | 0.51 | 1.72
TCAGACAGGTGAAGGCAACTCAGGTACGCAGTCG | 0.466 | 0.17 | 0.317 | 0.993 | 0.955 | 0.99 | -0.0896 | -0.101
GCTAGTCGGTCAGTAAAAGGTCACACACCGGTCG | 5.59 | 6.16 | 6.16 | 0.548 | 5.55 | 3.62 | 1.73 | 1.85
CTCCAAAGGTCGTGCTCAGGTGAGTATACCAAAC | 2.74 | 5.41 | 4 | 2.23 | 5.01 | 4.15 | 1.09 | 0.905
ATATGTAGGTTACATCCGGGTCATTCAGGCTATG | 3.04 | 3.77 | 2.17 | 1.01 | 3.39 | 3.75 | 2.57 | 2.83
GCTAGCAGGCCATCTGGGTCACTCAATGACGGGC | 1.99 | 1.2 | 1.84 | -0.462 | 0.806 | 1.62 | 0.249 | 0.262
CCTTACGGGTCACTCCAGGTTACAGCATCGGAGT | 3.31 | 4.27 | 4.33 | 1.46 | 4.26 | 5.28 | 0.933 | 1.56

Sequence | PBM binding z-score [1] | PBM binding z-score [2] | PBM binding z-score [3] | PBM binding z-score [4] | PBM binding z-score [5] | PBM binding z-score [6] | PBM binding z-score [7] | PBM binding z-score [8]
AGAATGAGGTGATTAAGATCAGGGAATTGCGGTC | 0.255 | 0.185 | 0.285 | 0.136 | 0.381 | 1.53 | 0.417 | -0.688
AGAACGAGGGCATTGAGTTGATAGCACGGGTGGC | 1.01 | 1.11 | 1.39 | 3.13 | 1.04 | 1.14 | -0.127 | 5.15
CCGACTGGGTCATAAGGTTACCATAAGCCAGCCC | 3.46 | 4.62 | 3.25 | 0.935 | 3.8 | 3.13 | 1.94 | 0.993
TAGCTTAGGTCATGCGGGCCAGTATAGTGTCGGC | 3.21 | 3.97 | 4.75 | 1.31 | 2.97 | 3.6 | 2.34 | 0.954
ACTAGTTGGTCAGCTGAGGTCACACAGAATTCGG | 4.54 | 4.18 | 4.44 | 1.41 | 4.19 | 5.12 | 5.11 | 3.47
CGTCCAAGGTCATAGGAGGTCAGCGAAGACAGAT | 5.65 | 7.17 | 7.58 | 4.05 | 7.72 | 5.52 | 3.42 | 4.37
CGAACAAGGGCATGAGTTGATAGCAAATGCCGAT | 0.58 | 1.12 | 1.42 | 1.3 | 0.715 | 0.492 | -0.294 | 1.18
CCTAGCAGGCCAATCTGGGTTACTCAAGGCTTGA | 0.0666 | -0.247 | -0.0907 | -0.131 | -0.48 | 1.61 | -0.596 | -0.739
AGTCAAAGTTCATCTAGGTAACTTAAGATATGCT | 3.54 | 5.3 | 5.5 | 4.71 | 4.34 | 3.05 | 0.221 | 5.32
TCATATAGGTAAATGGTAGGTGAAAGTCCGATCT | 0.917 | 0.69 | 0.384 | 1.84 | 0.945 | 0.858 | 0.785 | 1.1
GCTATTAGTTGACAGGGCAACCGAATGATTCTCG | 0.837 | 0.251 | 0.693 | 0.605 | 0.324 | -0.129 | -0.0185 | -0.0905
CATCGGAGGACAGAAGGTCAGAGCTGTCCGCTTT | 3.44 | 3.28 | 2.93 | -0.108 | 1.8 | 2.07 | 0.044 | 0.139
CCGAGTGGGTTATGGGGCATTCAGGCAACGGTGA | 0.766 | -0.124 | -0.0615 | -1.08 | 0.212 | 0.303 | 0.614 | 0.328
CTACCAAGGTGAACAAGGTCGTCGATTACTATTC | 2.3 | 2.1 | 1.77 | 1.08 | 2.25 | 3.64 | 1.9 | 1.44
ATTGAAAGGTCGACGAGGTGAGTATACACCGTTT | 3.13 | 4.19 | 4.05 | 1.2 | 4.31 | 3.89 | 1.14 | 1.58
ATCTCTAGGTAAAAGTTCAGTCAATCCCGAGGAT | 2.54 | 2.1 | 2.2 | 1.12 | 1.7 | 1.53 | 0.584 | 2.36
ATCTCTAGGTAACAAGTTAAGTGAAAGAGAGGAC | 0.585 | 0.726 | 0.704 | -0.00477 | 0.663 | 1.29 | 0.846 | 0.307
GGAACGAGGGCATTCGAGTTGATAGCGTGGCGAT | 0.509 | 0.892 | 1.16 | 3 | 0.583 | 3.13 | -0.46 | 3.6
AGAATGAGGTTACAAAAGATCAGGGAAACGCTTG | 0.449 | 1.86 | 1.58 | 1.16 | 2.44 | 2.6 | -0.0281 | 0.342

Sequence | PBM binding z-score [1] | PBM binding z-score [2] | PBM binding z-score [3] | PBM binding z-score [4] | PBM binding z-score [5] | PBM binding z-score [6] | PBM binding z-score [7] | PBM binding z-score [8]
TTACCAAGGTGAAGGGTCGTTGATGCACGCCTTG | 1.79 | 2.19 | 1.14 | 0.00143 | 3.13 | 2.35 | 0.598 | 1.16
CCTTACGGGGCACTGACAGGTTATAGCATTTGGA | 0.4 | 0.997 | 0.998 | 0.12 | 0.44 | 0.141 | -0.73 | -0.309
ACTCGGAGGACAAAGGTCAAAGCTACGCCAGTGA | 5.02 | 7.08 | 6.07 | 1.75 | 6.78 | 4.03 | 0.972 | 2.28
ATATGTAGGGTATCGGGTCATTCAGTTTGCGCAT | 2.99 | 2.43 | 1.97 | 1.43 | 2.76 | 3.07 | 2.69 | 3.81
TAGCCTAGGTCACTGGGCCAGTATAGTACGCATC | 3.06 | 3.92 | 4.68 | 0.296 | 2.8 | 2.92 | 0.878 | 0.192
GCTTACGAGTCAAAGGTTATAGCATGAATAGAAT | 1.24 | 2.58 | 1.09 | 0.218 | 5 | 1.76 | -0.786 | -0.176
ATCTCTAGGTAAAGATACTTCAGTGAATGCAAAT | -0.416 | 0.491 | 0.669 | -0.0244 | 0.385 | 0.398 | 0.038 | 0.371
ATCGAAAGTTCGTGAGGTGAGTATACAGAAAGGC | 1.8 | 2.22 | 1.86 | 2.13 | 1.78 | 2.23 | 1.23 | 1.22
CTCGAAAGGTCGGTAGAGGTGAGTATACGGATAA | 2.52 | 2.89 | 2.98 | 0.197 | 2.49 | 4.38 | -0.139 | 0.0872
TCTAGTTGGTCAAAAGTCACACACTCGAAATGCG | 1.01 | 1.34 | 1.06 | 1.33 | 1.55 | 0.553 | 0.457 | 0.578
CGACCAAGGTCAAAGGTCAGTGAAGAGATGACGG | 5.51 | 8.66 | 8.05 | 3.97 | 10.4 | 4.71 | 2.27 | 3.83
CGAACTAGGTCATTGACAGGAGAGTGAATAGTAA | 2.29 | 3.65 | 4.2 | 2.21 | 2.23 | 2.48 | 0.629 | 0.844
ATTCCAAGGTGATCGTGAGGTCGTTGATACTAAC | 1.59 | 2.23 | 0.975 | 0.914 | 1.4 | 3.55 | 2.95 | 3.2
GCTTACGGGTCAGAGGTTATAGCATGAATAGAAT | 2.66 | 4.85 | 3.51 | 1.24 | 6.16 | 2.66 | -0.0589 | 0.979
TCGATTAGTTGAAGGGCAACCGACGAGTCCGTTT | 1.04 | 0.11 | 0.294 | 1.01 | 0.397 | -0.146 | -0.591 | 0.943
AGAACGAGGGCAATGAGTTGATGGCACGGGTGGC | 1.11 | 0.928 | 1.54 | 1.36 | 0.636 | 0.857 | -0.205 | 2.62
TATACAGGGTCAAAGTCCAGAGTACGAATGTCGA | 3.51 | 5.73 | 4.9 | 3.86 | 6.73 | 3.65 | 1.15 | 4.02
AGAATGAGGTTACCAAAGATCAGGAAAACGCTTG | 0.544 | 2.13 | 1.58 | 1.15 | 2.56 | 2.88 | 0.443 | 0.0267
CATACGGGGTCAGCTAGGCCAGAGTAGGGACGGC | 4 | 6.37 | 6.46 | 3.01 | 7.61 | 3.98 | 1.61 | 3.27
